High-throughput results as filed in PubChem BioAssay.
Only some compounds are listed: those with a hit (about 12% of all), similar ones and a draw of the others.
PI5P4K alpha inh: qHTS for Inhibitors of phosphatidylinositol 5-phosphate 4-kinase (PI5P4K). 1.2% of 330,000 active. Phosphatidylinositol 5-phosphate 4-kinase type-2 alpha (Homo sapiens), P48426. PI5P4Kalpha enzyme, ADP-Glo luminescence, 60 min; stronger effect = lower value. max response, %; active = max response of -50% or lower; inconclusive = between -30% and -50%; inactive = -30% or higher; note: value at the top dose of about 77 µM; % is set by controls: 0 for no effect and ±100 for the full control effect
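Luminescence from ADP-Glo served as readout of PI5P4Kalpha activity in a qHTS format. Reaction: enzyme, substrate, compound, ATP at 5 microM final, 60 min at RT.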
BAZ2B inh: qHTS Assay for Inhibitors of BAZ2B. 4.4% of 360,000 active. Potency, µM (doses to about 114 µM), inactives show at the top dose activity change, negative = inhibition, usual class: inhibitors. AID 504333, 2011. AlphaScreen BAZ2B-H3K14Ac peptide displacement; note: potency is the fitted concentration of half-maximal effect; % is set by controls: 0 for no effect and ±100 for the full control effect; nearly all actives have a fitted effect of over 60% in size
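In this displacement format the biotinylated H3(5-23) peptide acetylated at Lys14 serves as ligand at 50 nM, with BAZ2B at 50 nM in PBS pH 7.4 containing 0.01% Tween-20. Donor and acceptor beads are 10 ug/mL final.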
G9a block: qHTS Assay for Inhibitors of Histone Lysine Methyltransferase G9a; G9a H3K9 monomethylation, AlphaScreen, 2 h; Potency, µM (titrated, usually from 102 µM), without a hit: at the highest dose activity, negative = inhibition, actives largely listed as inhibitors; 8.8% of 350,000 active; AID 504332, 2011; note: potency is the fitted concentration of half-maximal effect; % is set by controls: 0 for no effect and ±100 for the full control effect; nearly all actives have a fitted effect of over 75% in size
Target sequence (Q96KQ7 913-1193 limits assumed): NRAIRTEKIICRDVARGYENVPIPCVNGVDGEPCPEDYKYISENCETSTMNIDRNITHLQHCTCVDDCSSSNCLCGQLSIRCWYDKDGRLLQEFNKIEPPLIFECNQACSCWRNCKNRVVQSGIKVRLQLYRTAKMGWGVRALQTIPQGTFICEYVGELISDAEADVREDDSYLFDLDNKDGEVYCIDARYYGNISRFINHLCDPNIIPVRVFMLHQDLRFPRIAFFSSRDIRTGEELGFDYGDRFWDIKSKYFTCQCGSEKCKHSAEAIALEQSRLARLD
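Chemiluminescent proximity detection of H3K9 monomethylation, read after 10 min bead incubation in the dark. Reaction: 20 nM G9a, 500 nM biotin-H3K9 peptide, 20 uM SAM cofactor, 2 h, room temperature, following 15 min enzyme-compound preincubation.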
PLK1 PBD inh: qHTS for Inhibitors of PLK1-PDB (polo-like kinase 1 - polo-box domain): Primary Screen. Plk1 PBD binding of FITC phosphopeptide, fluorescence polarization. Potency, µM, for the others: max response, negative = inhibition, actives largely listed as inhibitors. Serine/threonine-protein kinase PLK1 (Homo sapiens), P53350. 2.8% of 360,000 active. AID 720504, 2013; note: potency is the fitted concentration of half-maximal effect; series mostly up to about 57 µM; % is set by controls: 0 for no effect and ±100 for the full control effect; nearly all actives have a fitted effect of over 65% in size
HP1b binding inh: HTS for Inhibitors of HP1-beta Chromodomain Interactions with Methylated Histone Tails; AlphaScreen HP1-beta / biotin-H3K9me3 peptide binding; Potency, µM (doses to about 114 µM), inactives show at the top dose activity change, negative = inhibition, actives largely listed as inhibitors; 0.56% of 390,000 active; note: potency is the fitted concentration of half-maximal effect; nearly all actives have a fitted effect of over 70% in size
Target sequence (P83916 whole entry, looked up): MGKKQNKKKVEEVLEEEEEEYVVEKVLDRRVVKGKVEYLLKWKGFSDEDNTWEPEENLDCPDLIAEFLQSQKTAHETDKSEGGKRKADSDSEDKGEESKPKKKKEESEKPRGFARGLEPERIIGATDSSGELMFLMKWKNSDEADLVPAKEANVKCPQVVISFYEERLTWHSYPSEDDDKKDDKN
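AlphaScreen: HP1-beta (50 nM) preformed 30 min with biotin-H3(1-18)K9me3 peptide (50 nM) in PBS pH 7.4, 0.01% Tween-20. Compound added for 30 min at RT, then streptavidin donor/nickel chelate acceptor beads (10 ug/mL) for 30 min.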
JMJD2A Tudor inh: qHTS Assay for Inhibitors of JMJD2A-Tudor Domain | Lysine-specific demethylase 4A (Homo sapiens), O75164 | AlphaScreen JMJD2A-Tudor / H3K4me3 peptide binding | Potency, µM (titrated, usually from 114 µM), without a hit: top-dose activity change, negative = inhibition, hits mostly inhibitors | 4.4% of 390,000 active; note: potency is the fitted concentration of half-maximal effect; % is set by controls: 0 for no effect and ±100 for the full control effect; nearly all actives have a fitted effect of over 50% in size
Numbers without * were called inactive; ? = inconclusive; . = not tested or not shown; ! = not confirmed by another sample; [ ] = remark or other dose. Unless noted, calls come from the whole dose curve; as a rule, active = well fitted curve in the direction sought with a large enough effect; inconclusive = small, poorly fitted or top-dose-only effect, or another doubt; inactive = no such curve, though single readings can be large; an effect the other way counts as inactive or inconclusive.

SMILES | PI5P4K alpha inh | BAZ2B inh | G9a block | PLK1 PBD inh | HP1b binding inh | JMJD2A Tudor inh
O=C(c1ccc(S(=O)(=O)NCC2CCCO2)cc1)N1CCc2ccccc21 (configuration not stated) | -0.2 | 4.1% | -8.4%[59 µM] | -6.8% | 5.0% | -14.9%
O=C(COc1ncnc2ccccc12)N1CCOCC1 | 2.3 | -3.7% | -8.1%[59 µM] | -2.0% | 23.2% | -5.7%
COc1ccc(C(=O)NCc2nnc(SCC(=O)N3CCCCCC3)o2)cc1OC | 0.3 | 2.3% | 24.3% | -7.6% | 10.7%[57 µM] | -13.8%
Cn1c(-c2cccc([N+](=O)[O-])c2)[n+](C)c2ccccc21 | 2.9 | . | 6.0% | -2.3% | 26.4% | 0.0%
OC(C#CCN1CCCC1)(c1ccccc1)c1cccnc1 (configuration not stated) | 1.4 | 79.4µM* | 8.91µM* | -5.8% | 4.0% | 28.2µM*
CN(C(=O)CN1CCN(c2cc(-c3ccc(-c4ccccc4)cc3)ncn2)CC1)c1ccccc1 | -10.3 | . | . | -11.8% | . | .
CC(=O)c1c(N2CCN(Cc3ccccc3)CC2)[nH]c(-c2ccccc2)nc1=S | -0.6 | ? | 70.8µM* | 0.6% | 13.7% | ?
CCN1C(=NCCN2CCOCC2)N[C@@H](c2ccccc2)C(C(=O)OC)=C1C | 0.1 | ? | 50.1µM*! | -15.4% | -16.9% | ?
O=C(CSc1nnc(C2CC2)n1CC1CCCO1)Nc1ccccc1Cl (configuration not stated) | 4.8 | 0.5% | 16.9% | 5.6% | 35.0% | 11.7%
COc1ccc(/C=N/NC(=O)c2nn(-c3ccccc3)c(=O)c3c(N)scc23)cc1 | . | 39.8µM* | 0.355µM* | -19.6% | ? | 5.62µM*
O=C(CNC(=O)c1ccc(Br)o1)Nc1ncccc1O | -16.5 | 79.4µM* | 28.2µM* | -9.1% | 2.9% | ?
O=C1CC(c2ccc(O)c(O)c2)Oc2c1ccc(O)c2O (configuration not stated) | -85.6* | 10µM* | -189.7%[59 µM] | -20.8% | ? | 8.91µM*
N[C@@H](C(=O)O)c1ccc(O)c(C(=O)O)c1 | . | . | . | . | 24.8% | -24.1%
Cc1ccc2c(=O)cc(C(=O)Nc3ccc(S(=O)(=O)Nc4onc(C)c4C)cc3)oc2c1 | -0.1 | -37.1% | -4.9%[59 µM] | -16.0% | 33.6% | -9.7%
CCN(c1ccccc1)S(=O)(=O)c1ccc(N2CCN(c3ccccc3O)CC2)nc1 | -11.7 | -38.4% | ? | -4.2% | 9.6% | ?
Cc1ccc2c(c1)-c1nc(-c3ccc(Cl)cc3)cc(-c3coc4ccccc4c3=O)c1CO2 | . | -21.1% | -26.7%[59 µM] | . | 29.9% | -6.3%
N#Cc1ccc(OCC(=O)Nc2cc(S(=O)(=O)N3CCOCC3)ccc2N2CCOCC2)cc1 | 2.1 | -7.1% | 70.8µM* | 3.2% | 16.4% | 0.4%
COc1ccc(C(=O)Nc2ncccc2C)cc1S(=O)(=O)N1CCOCC1 | 0.0 | -28.7% | -42.4% | -3.6% | 37.5% | 0.7%
N=C(N)n1ncc2c1CCCC2=O | -2.5 | . | . | -6.1% | . | .
COC(CNC(=O)c1cccnc1)OC | -0.3 | 3.0% | . | -0.6% | 45.2% | -9.4%
Fc1c(F)c(F)c(N/N=C/c2c[nH]c3ccccc23)c(F)c1F | 2.0 | ? | ? | -2.4% | -24.6% | ?
COC(=O)c1ccc(Cc2ccc(C(=O)OC)o2)o1 | . | 7.8% | ? | -0.8% | 26.8% | -1.2%
COc1cc(NC(=S)Nc2ncccc2C)cc(OC)c1OC | 3.9 | ? | 10µM* | -13.4% | 13.6% | -32.1%
CC(=N)c1c(O)cc(C)oc1=O | 0.4 | . | . | -4.5% | 12.4%[57 µM] | -8.3%
Cc1ccc2c(c1)c1c3n2CCCN(Cc2ccccc2)C3CCC1 (configuration not stated) | . | 10µM* | 12.6µM* | -7.4% | ? | ?
SMILES | PI5P4K alpha inh | BAZ2B inh | G9a block | PLK1 PBD inh | HP1b binding inh | JMJD2A Tudor inh
O=C(NCc1nnc(SCC(=O)N2CCN(c3ccccc3)CC2)o1)c1ccc(F)cc1 | 3.2 | -25.5% | 79.4µM* | -20.9% | 62.8% | -10.9%
O=C(O)c1cccc(NS(=O)(=O)c2ccc(-c3ccc(S(=O)(=O)Nc4cccc(C(=O)O)c4)cc3)cc2)c1 | ? | -13.4% | 50.1µM* | -16.4% | 23.9% | -26.8%
COc1cc(OC)c(NC(=O)N2CCSc3ccccc32)cc1Cl | . | ? | ? | . | 15.7% | -27.1%
c1ccc(-c2nn3c(Cn4nnc5ccccc54)nnc3s2)cc1 | . | 1.4% | 3.16µM* | 13.4µM* | ? | ?
COc1ccc(/C=C/C(=O)Nc2ccc(N3CCOCC3)cc2)cc1 | 2.0 | -1.3% | -46.4% | 3.8% | 24.4% | -9.7%
O=C(NNS(=O)(=O)c1ccccc1[N+](=O)[O-])c1cccc(Cl)c1 | -1.0 | -7.8% | ? | ? | 23.2% | 28.2µM*
N#CCCN(C(=O)c1ccco1)c1ccccc1 | 4.3 | 3.2% | -5.8% | -5.0% | 44.2% | -11.8%
CC(C)C(=O)Nc1cccc(N2CCN(CCCN3C(=O)C4CCCCN4C3=O)CC2)c1 (configuration not stated) | 2.5 | . | . | -2.0% | 18.0% | 79.4µM*
CC(=O)NC(c1ccccc1)c1nc(-c2ccc3ccccc3c2)cs1 (configuration not stated) | 8.6 | . | . | -3.4% | . | .
CC(C)CCn1c(=O)c2ccccc2n2c(CCl)nnc12 | 0.1 | -11.1% | -5.6% | -7.0% | 22.9% | -3.0%
C/C=C/c1ccc(OCCCNC(C)CC)c(OC)c1 (configuration not stated) | 6.2 | 31.6µM* | ? | ? | -34.0% | 1.78µM*
N#CN=C1SCCS1 | -54.0* | -2.6% | ? | 3.36µM* | -8.3% | ?
COc1cccc(NC(=O)C2CCN(S(=O)(=O)c3ccc4c(c3)NC(=O)CO4)CC2)c1 | -18.3 | -8.2% | 38.8% | 21.2µM* | -1.2% | ?
COc1ccc2nc(N(Cc3cccnc3)C(=O)c3ccco3)sc2c1 | . | -8.3% | -7.7%[59 µM] | . | 24.1% | -16.6%
COc1ccc(/C=N/Nc2ccc([N+](=O)[O-])cc2)cc1O | 1.9 | 50.1µM* | ? | 20.5% | ? | ?
Cn1nnnc1SCCCNCc1cccc(OCc2ccc(F)cc2)c1 | . | -18.7% | -30.4%[59 µM] | . | 21.3% | -10.9%
